Bioassay records as filed in PubChem BioAssay.
Only some compounds are listed: those with a hit (about 4.7% of all), similar ones and a draw of the others.
TWEAK Fn14 block: inhibitors of TWEAK-Fn14 signaling, primary screen, luciferase reporter cells, uHTS; TWEAK-stimulated Fn14 reporter cells, luciferase luminescence, 8 h; inhibition, % at 10 µM; hit rate 2% among 360,000; AID 1159606, 2016; in the data active = inhibition above about 50%
HSF-1 act: HSF-1 activators, primary screen, NIH3T3-HGL cells, MG132 stress, luminescence, single point. activation, % at 9 µM. hit rate 1.7% among 300,000. NIH3T3-HGL HSF-1 luciferase reporter, 8 h; 100% = twice DMSO control signal;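 active = mean replicate activation of at least 50% with a set share of replicates each reaching 50%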;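 also: 0% = median of the neutral control wells and 100% = twice that signal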
HSF1 inh: HSF1 inhibitors in luciferase reporter cells, primary screen, cell-based, NIH3T3, luminescence; NIH3T3-HGL HSE-luciferase, MG132-induced, luminescence 8 h; hits give low values; activity change, negative = inhibition, % at 7.5 µM (by protocol); hit rate 0.77% among 300,000; AID 2098, 2009;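 active = more than half of replicate wells show activity change below -50%, luminescence cut by over half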;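 also: luciferase reports HSF-1 transcriptional activity via heat shock element; 0% = median of DMSO wells and -100% = zero luminescence signal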
TROY signal inh: inhibitors of TROY-driven NF-kB signaling, primary screen, Q293 LMP1-TROYcd cells, NF-kB luciferase, uHTS; Q293 LMP1-TROYcd NF-kB luciferase reporter, 4 h; inhibition, % at 10 µM; hit rate 0.98% among 360,000;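 active = compounds whose plate-normalised and pattern-corrected inhibition of the luciferase reporter signal at the single screening dose is 50% or more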
LMP1 NFkB inh: EBV LMP1-driven NF-kappaB luciferase reporter inhibitors, primary screen, cell-based, luminescence, single point | LMP1-induced NF-kappaB luciferase reporter cells | hit rate 0.69% among 350,000 | inhibition, % at 12.5 µM; in the data active = inhibition above about 41%;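 also: 0% = neutral control wells and 100% = reference inhibitor control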
HSP90 inh: HSP90 inhibitors, primary screen, cell lysate, luminescence; Rabbit reticulocyte lysate, luciferase refolding luminescence, 3 h; inhibition, % at 5.6 µM; hit rate 0.91% among 290,000; AID 1789, 2009;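 active = inhibition above the screen-wide mean plus 3 SD, computed separately per campaign, cut at about 16% in these data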;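 also: 0% = DMSO wells and 100% = 60 µM geldanamycin wells; inhibitors lower the luminescence because luciferase stays unfolded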
HSP90 inh confirm: HSP90 inhibitors, confirmation, cell lysate, luminescence. shares compounds with HSP90 inh. rabbit reticulocyte lysate, luciferase refolding luminescence, 3 h. inhibition, % at 5.9 µM. hit rate 64% among 2,300. AID 1846, 2009; in the data active = inhibition above about 18%;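 also: 0% = vehicle wells and 100% = reference inhibitor wells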
luciferase ctr: firefly luciferase inhibitors, HSP90 counter-screen, confirmation, artefact control for HSP90 inhibitor project, biochemical, luminescence, triplicate; shares compounds with HSP90 inh; purified native firefly luciferase; inhibition, % at 5.9 µM; hit rate 48% among 2,300; AID 1847, 2009;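 active = inhibition above the mean inhibition of all tested sample wells plus 3 SD, cut at about 10% in these data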;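 also: 0% = DMSO with luciferase and 100% = wells lacking luciferase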
Target sequence (P08659 whole entry, looked up): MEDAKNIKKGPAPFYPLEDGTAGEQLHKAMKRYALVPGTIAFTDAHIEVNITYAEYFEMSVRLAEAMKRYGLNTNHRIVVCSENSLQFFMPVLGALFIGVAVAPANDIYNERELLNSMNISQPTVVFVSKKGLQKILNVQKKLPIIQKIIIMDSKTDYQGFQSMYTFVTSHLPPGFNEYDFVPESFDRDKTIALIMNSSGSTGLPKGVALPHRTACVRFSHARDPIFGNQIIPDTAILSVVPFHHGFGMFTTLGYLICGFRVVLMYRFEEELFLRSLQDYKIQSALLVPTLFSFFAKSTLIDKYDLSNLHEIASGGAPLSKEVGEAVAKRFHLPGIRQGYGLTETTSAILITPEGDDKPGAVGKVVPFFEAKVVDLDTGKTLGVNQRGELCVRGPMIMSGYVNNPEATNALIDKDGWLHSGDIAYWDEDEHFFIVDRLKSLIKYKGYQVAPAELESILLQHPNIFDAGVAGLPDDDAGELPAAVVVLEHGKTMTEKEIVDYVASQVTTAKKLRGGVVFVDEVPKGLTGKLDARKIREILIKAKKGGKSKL
* marks the source's active call; other numbers are inactive results; u = inconclusive; x = no result shown.

SMILES	TWEAK Fn14 block	HSF-1 act	HSF1 inh	TROY signal inh	LMP1 NFkB inh	HSP90 inh	HSP90 inh confirm	luciferase ctr
NNC(=O)c1c(O)c2cccc3c2n(c1=O)CCC3	6.5	-2.8	-3.0	8.4	5.7	18.7*	2.8	-4.6
CCN(CC)S(=O)(=O)c1cccc(NC(=O)/C=C/c2cccc([N+](=O)[O-])c2)c1	45.1	-0.8	5.5	29.8	16.7	3.9	x	x
O=C(O)c1ccc(N/N=C/c2c[nH]c3ccccc23)cc1	-16.4	-80.4	-77.7*	52.6*	35.9	81.7*	89.1*	86.0*
CC(=O)Nc1cc(-c2ccoc2)cn2c(-c3ccccc3)cnc12	11.4	x	x	3.2	x	x	x	x
CN(Cc1ccccc1)Cc1cc(=O)oc2ccc3ccccc3c12	-27.9	x	x	-18.1	x	x	x	x
CCS(=O)(=O)N1Cc2ccccc2CC1C(=O)Nc1ccc(NC(C)=O)cc1 (stereo not given)	-2.3	4.3	-0.6	-14.1	-2.3	7.7	x	x
O=C(NC12CC3CC(CC(C3)C1)C2)c1ccc(-c2ccccc2Cl)o1	64.2*	-52.6	-43.9	x	-53.4	25.7*	37.6*	30.1*
O=C(O)c1ccc(N/N=C2/CCCc3ccccc32)cc1	4.5	5.8	-0.1	-41.0	-16.8	18.5*	1.9	-5.6
c1ccc2sc(-c3ccc4c(c3)OCO4)nc2c1	74.2*	x	x	10.8	21.5	19.0*	59.7*	55.8*
CCC1=NN(C(=O)Cc2ccc([N+](=O)[O-])cc2)C(O)(C(F)(F)F)C1 (stereo not given)	-10.5	6.5	-2.8	4.2	4.2	6.2	x	x
CCOc1ccc(C(=O)Nc2cccc(C(=O)O)c2)cc1Cl	35.5	-45.5	-46.9	-52.0	38.7	87.8*	88.0*	72.5*
O=C(CSc1cn(CCNC(=O)c2ccc3ccccc3c2)c2ccccc12)NCc1ccco1	59.9*	-1.1	-1.8	41.7	-11.5	18.9*	21.8*	-1.1
O=C(O)/C=C/C(=O)Nc1ccc(Cl)cc1C(=O)c1ccccc1	-6.8	-2.1	-2.5	-3.9	3.0	-2.1	x	x
O=C(Nc1ccccc1)c1nc[nH]c1C(=O)NCCCNC(=O)c1[nH]cnc1C(=O)Nc1ccccc1	7.2	x	x	7.1	3.2	x	x	x
CC(=O)NCCNc1nc2cc(-c3ccccc3C)sc2c(=O)n1C	4.3	x	x	-17.6	x	x	x	x
CCCc1cc(-c2[nH]ncc2-c2ccc3c(c2)OCCCO3)c(O)cc1OC	x	x	x	x	x	0.0	x	x
O=C(Nc1nnc([C@@H]2C[C@H](O)[C@@H](CO)O2)s1)Nc1ccccc1Oc1ccccc1	-12.3	x	x	-15.5	x	x	x	x
Cc1cccc(NS(=O)(=O)c2ccc(C)c(C(=O)NC3CCN(Cc4ccccc4)CC3)c2)c1	11.1	x	x	30.5	12.4	x	x	x
CSc1ncc(Cl)c(C(=O)Nc2ccccc2C)n1	1.9	-8.9	-1.1	-12.6	-9.5	0.2	x	x
CC(C)(C)NC(=S)NCc1ccncc1	11.2	7.4	-7.0	8.4	2.5	23.1*	-1.5	-4.2
CCCS(=O)(=O)c1nc(S(=O)(=O)c2ccc(C)cc2)c(N2CCCC2)s1	-2.6	30.9	4.4	-3.7	-5.6	2.5	x	x
Cc1c(/C(O)=C2\C(=O)C(=O)N(CCN(C)C)C2c2ccccc2)cnn1-c1ccccc1 (stereo not given)	57.4*	-63.5	-63.3*	43.9	18.3	26.9*	12.0	-7.8
Cc1ccc(/C=C2\SC(=S)N(CCCC(=O)Nc3ccccn3)C2=O)cc1	79.4*	-70.6	-66.6*	67.7*	55.7*	33.5*	38.5*	-17.7
CCOC(=O)C(=O)Nc1ccc([N+](=O)[O-])cc1OC	2.2	-0.5	0.0	17.1	-10.4	21.7*	-7.5	-15.8
COc1cc(C=O)ccc1OCCCOc1ccccc1C(=O)O	101.6*	-32.2	-24.8	83.9*	-25.3	73.6*	76.4*	34.0*
SMILES	TWEAK Fn14 block	HSF-1 act	HSF1 inh	TROY signal inh	LMP1 NFkB inh	HSP90 inh	HSP90 inh confirm	luciferase ctr
Cc1ccc(C(=O)N/N=C/C2=Cc3ccccc3OC2C)cc1 (stereo not given)	-1.1	38.5	6.0	-16.5	3.0	-0.3	x	x
CN1OC[C@@H]2CN(C(=O)CCc3ccccc3)[C@H](c3cccc(N4CCOCC4)c3)C[C@@H]21	1.4	x	x	-3.1	-6.7	x	x	x
COc1ccc(C(=O)NCCC2=CCCCC2)cc1	75.4*	6.2	-4.1	36.1	16.2	31.9*	53.6*	48.4*
Cc1nc(NC(=O)c2ccco2)sc1-c1csc(Nc2ccc(Cl)cc2Cl)n1	1.6	9.8	2.5	-39.1	-14.5	8.7	x	x
CN(C)c1ccc(CNc2nc3ccccc3s2)cc1	x	-14.4	-11.0	x	x	48.3*	72.6*	57.2*
O=C(COC(=O)c1ccccc1[N+](=O)[O-])c1ccc(C2CCCCC2)cc1	81.0*	-26.2	-31.3	78.3*	12.5	50.6*	63.1*	79.3*
Cc1ccc(C(=O)Nc2cccc(C(=O)N/N=C/c3ccccc3F)c2)cc1	-10.3	-15.2	-12.2	-29.5	58.7*	18.8*	-2.0	-14.5
CCCN1C(=O)c2[nH]nc(-c3cc(Cl)c(C)cc3O)c2C1c1ccc(O)c(OC)c1 (stereo not given)	-7.4	-10.5	-2.4	33.8	15.8	0.3	x	x
Cc1ccc(C)c(S(=O)(=O)N2CCCC2CNC(=O)C(=O)NCCc2ccco2)c1 (stereo not given)	-1.1	2.4	-4.3	8.4	-2.4	x	x	x
COC(=O)c1cccc(NC(=O)NC(=O)c2ccccc2Cl)c1	-14.3	-22.8	-12.4	-16.7	37.5	28.9*	71.3*	16.1*
COc1ccc(/C=N/NC(=O)c2nn(-c3ccccc3)c(=O)c3c(N)scc23)cc1	-9.0	11.9	5.6	2.8	4.3	20.4*	8.2	-10.9
O=C(COC(=O)c1ccc(N2CCCC2=O)cc1)c1ccccc1	23.9	44.4	21.6	-21.5	-21.2	18.3*	27.3*	-23.0
CCn1c(C)nc2cc(-c3nc4n(n3)Cc3ccccc3-4)ccc21	105.3*	-93.2	-93.2*	x	86.4*	87.6*	96.8*	92.2*
O=C(Nc1cccc(Cl)c1)Nc1cccc(C(=O)O)c1	-2.7	-17.0	-8.5	-50.6	42.5*	50.8*	69.4*	62.8*
COC(=O)C(C(=O)OC)C(CC(=O)c1ccc(C)cc1)c1cc(OC)c(OC)c(OC)c1 (stereo not given)	5.2	u	22.9	5.8	0.5	2.5	x	x
